Source: PubChem BioAssay
D2 PAM-1: positively modulates the human D2 dopamine receptor allosterically | HEK293 T-REx D2, calcium flux, EC20 dopamine potentiation | potentiation, % at 10 µM | 340,000 compounds, 0.34% hits;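 active = potentiation over 3 SD above the plate norm, cut at about 30% in these data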
Target sequence (P14416 whole entry, looked up): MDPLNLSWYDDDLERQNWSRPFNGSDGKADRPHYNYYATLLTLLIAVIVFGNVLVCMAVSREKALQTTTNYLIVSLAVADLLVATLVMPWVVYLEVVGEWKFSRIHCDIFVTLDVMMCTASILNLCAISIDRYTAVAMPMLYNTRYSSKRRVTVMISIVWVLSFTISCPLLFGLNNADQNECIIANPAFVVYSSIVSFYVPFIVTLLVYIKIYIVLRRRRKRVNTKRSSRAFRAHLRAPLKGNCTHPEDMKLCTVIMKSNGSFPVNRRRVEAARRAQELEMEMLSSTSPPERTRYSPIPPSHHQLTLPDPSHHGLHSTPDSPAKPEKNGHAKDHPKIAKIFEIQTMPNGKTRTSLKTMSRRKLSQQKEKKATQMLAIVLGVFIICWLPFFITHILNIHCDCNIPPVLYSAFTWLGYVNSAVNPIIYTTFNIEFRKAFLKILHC
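Cells plated with tetracycline inducer and held overnight at 30 C; calcium dye loaded 30–90 min at room temperature; baseline taken, compound added and read 180 s; EC20 dopamine then added and read 180 s.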
D2 antag: D2 dopamine receptor (human) antagonism; HEK293 TREx D2 cells, calcium flux, dopamine EC80; inhibition, % at 10 µM; 340,000 compounds, 2% hits; AID 485344; in the data active = inhibition above about 30%; inactive = below that, where a call was filed
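Calcium flux kinetic readout in an inducible HEK293 TREx D2 line plated overnight at 30 C. After 180 s compound exposure, an EC80 dopamine challenge follows with another 180 s kinetic read to detect antagonism.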
D2 PAM-2: human D2 receptor positive allosteric modulation. 360,000 compounds, 0.23% hits. P14416. AID 624464. DiscoveRx D2 beta-arrestin cells, luminescence, 90 min; 100% = 57 uM dopamine signal. potentiation, % (no concentration beside the values); in the data active = potentiation above about 50%; inconclusive = mostly about 30% to 49%
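PathHunter beta-arrestin assay in DiscoveRx D2 cells. Compounds were added with an EC20 of dopamine (50 nM final) for 90 min at 37 deg C. Luminescence was read 1 h after detection reagent, with 57 uM dopamine as the EC100 control.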
D2 ag-1: activates the human D2 dopamine receptor. AID 624465. activation, % (test concentration not listed). 360,000 compounds, 0.084% hits. P14416. DiscoveRx PathHunter D2 beta-arrestin, luminescence, 90 min; 100% = 57 uM dopamine signal; in the data active = activation above about 40%; inconclusive = between about 15% and that limit
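DiscoveRx PathHunter D2 beta-arrestin cells (2,100/well) attached overnight, then compound-stimulated 90 min at 37 C in HBSS/10 mM HEPES/0.1% Tween-20 buffer; beta-galactosidase complementation read by luminescence after 1 h at ambient temperature. Dopamine 57 uM final (EC100) as control.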
D2 ag-2: activates the human D2 dopamine receptor | AID 485358 | activation, % at 2 µM | 340,000 compounds, 0.53% hits | HEK293 T-REx D2 cells, calcium flux agonist mode | P14416;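 active = activation over 3 SD above normal in the single-dose calcium agonist read, cut at about 30% in these data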
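In this primary screen, compounds producing a positive calcium signal within 180 s of addition to tetracycline-induced, force-coupled HEK293 Trex D2 cells are flagged; cells are dye-loaded with a no-wash calcium kit beforehand.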
B2AR arrestin: agonists driving beta-arrestin recruitment to human beta2-adrenergic receptor | P07550 | beta-arrestin recruitment to beta2AR, cell-based reporter | Potency, µM (series often up to 46.1 µM), actives largely listed as activators | 330,000 compounds, 0.02% hits | AID 492947; active = well fitted activation curve with a large enough effect; inconclusive = small, poorly fitted or top-dose-only effect; note: nearly all actives have a fitted effect of over 65% in size
Numbers stand for hits; – = inactive; ? = inconclusive; · = no result shown. Shown are actives, neighbours in structure and some others; about 2.4% of the full set was active somewhere.

SMILES | D2 PAM-1 | D2 antag | D2 PAM-2 | D2 ag-1 | D2 ag-2 | B2AR arrestin
COc1cc(OC)cc(C(=O)NC(=S)Nc2ccc(NC(=O)c3ccco3)cc2)c1 | 37.5 | – | – | – | – | –
O=C(CN1CCCC1)NC(c1ccccc1)c1ccccc1 | – | – | – | – | – | –
COc1ccc(CNC(=O)c2cccc(NC(=O)CC3SC(N4CCCCC4)=NC3=O)c2)cc1 (stereo not drawn) | · | · | – | – | · | –
CCOC(=O)C(NC(=O)c1ccccc1)(Nc1cc(C)on1)C(F)(F)F (stereo not drawn) | – | 31 | – | – | – | –
CC(=O)Nc1ccc(S(=O)(=O)N2CCN(Cc3ccccn3)CC2)cc1 | – | – | – | – | – | –
O=C(NC1CCN(Cc2cccc([N+](=O)[O-])c2)CC1)c1ccccc1 | – | 74 | – | – | – | –
COc1ccc(OC)c(S(=O)(=O)N2c3ccccc3CC2C)c1 (stereo not drawn) | – | 33.0 | – | – | – | –
C=CCn1c(COc2ccccc2)nnc1SC(C)C(=O)N/N=C/c1cc(Cl)ccc1O (stereo not drawn) | – | – | 58 | – | – | –
CC1CCN(CCCNC(=O)c2n[nH]c(=O)c3ccccc23)CC1 | – | 41 | – | – | – | –
CCc1nc2c(OCC(=O)c3ccc(F)cc3)cccn2c1N(C)C(=O)COc1ccccc1 | · | · | – | – | · | ·
CC(C)Oc1ccc(S(=O)(=O)N2CCOCC2)cc1NC(=O)Cc1c(F)cccc1Cl | – | 31 | – | – | – | –
COc1ccc(Cl)c2sc(N3CCN(C(=O)C4=COCCO4)CC3)nc12 | – | – | – | – | – | –
S=c1[nH]nc(C2CCCCC2)n1/N=C/c1ccc(Br)cc1 | – | 36 | – | – | – | –
Cc1ccc(CNc2ncnc3c2c(-c2ccccc2)cn3-c2ccccc2)cc1 | – | · | · | · | – | ·
Oc1ccc(N=Cc2ccc(-c3cccs3)s2)cc1 | – | – | 56 | – | – | ?
COc1ccccc1CNC(=O)c1ccc(S(=O)(=O)N(C)c2ccccc2)cc1 | – | – | – | – | – | –
Nc1ccc(C(=O)N/N=C\C=C\c2cccc([N+](=O)[O-])c2)cc1 | – | 48.0 | – | – | – | –
COc1ccc(C(NC(=O)C2CCN(CCOc3ccc(Cl)cc3Cl)CC2)c2cccs2)cc1 (stereo not drawn) | · | · | – | 69.9 | · | ·
COc1ccccc1CNC(=O)CCC(=O)Nc1nnc(C)s1 | – | – | – | – | – | –
COc1cc(O)cc2cc3c(c(O)c12)C(=O)CC(C)(O)O3 (stereo not drawn) | – | 36.9 | – | – | – | –
COc1ccccc1C(=O)Nc1ccccc1C(=O)N1C(C)CCCC1C (stereo not drawn) | – | 48.3 | – | – | – | –
CC1CCCN(S(=O)(=O)c2ccc(S(=O)(=O)N3CCC4(CC3)OCCO4)cc2)C1 (stereo not drawn) | – | 40 | – | – | – | –
COc1ccc(N(CC(=O)NCCSc2ccccc2)S(=O)(=O)c2ccccc2)cc1 | – | – | – | – | – | –
O=C(Nc1ccc(Cl)cc1)c1cc(S(=O)(=O)N2CCOCC2)cs1 | – | – | – | – | – | –
O=C(Oc1ccc2c3c(c(=O)oc2c1)CCCC3)c1cccs1 | – | – | – | – | – | –
O=C1CC(=O)Nc2cc(S(=O)(=O)Nc3cccc(C(F)(F)F)c3)ccc2N1 | – | 30.5 | – | – | – | –
N#CC(C#N)=C1C=C2C=C(N3CCCCCC3)CCC2CC1 (stereo not drawn) | – | 83 | – | ? | 154 | –
CCCCNc1nc(Oc2ccc(OCC(N)=O)nn2)nc(N2CCOCC2)n1 | – | · | · | · | – | ·
Cn1c(CCC(N)=O)nnc1SCC(=O)Nc1ccccc1C(=O)NC1CC1 | – | 31 | – | – | – | –
S=C(Nc1ccc(Cl)cc1Cl)N1CCN(c2ccccn2)CC1 | – | – | – | – | – | –
